# In PubChem BioAssay:
# The source made the active and inactive calls.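 Rule for the calls, unless noted: active = inhibition at or above 50% at 10 µM; inactive = inhibition below 50%.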
# Columns and labels:
# [1] = inhibitors of TNFa-induced NFkB p65 translocation, primary screen, imaging, HUVEC, MLSMR starter and 10KST1 sets (AID 438;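 active = inhibition above 20% together with a positive visual image hit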;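 note: compound added about 3h40 before a 20 min TNFalpha stimulation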;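 for inhibition: signal is the nuclear over cytoplasmic p65 intensity ratio per well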); conditions: HUVEC TNFa-induced p65 nuclear translocation; cell count: measured here: nuclei count (cytotoxicity indicator), at 2.08 µM; inhibition: at 2 µM, stronger effect = higher value, 0% TNFa-plus-vehicle, 100% no-TNFa wells
# [2] = inhibitors of mutant huntingtin aggregation, primary screen, imaging, exon1htt(103Q)mCFP cells, high-content imaging (AID 483;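 active = visual image review flags a hit and inhibition of aggregation exceeds 20%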;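 note: compound exposure lasted 3 days before fixation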;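 for nuclei count: percent of the per-plate median nuclei count of sample wells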); conditions: exon1htt(103Q)mCFP cell line, aggregate imaging, at 2 µM; inhibition of aggregation: stronger effect = higher value; nuclei count: measured here: cell count, toxicity
# [3] = inhibitors of E-selectin induction by TNFa, primary screen, imaging, HUVEC, immunofluorescence, MLSMR starter and 10KST1 sets (AID 487;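 active = visually confirmed hit in the image check and inhibition above 20%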;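 for inhibition: signal is fraction of cell area covered by stained E-selectin grains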;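 for nuclei count: 100% = median nuclei count of all wells on the same plate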); conditions: HUVEC TNFalpha-induced E-selectin immunofluorescence imaging, at 2 µM; inhibition: stronger effect = higher value; nuclei count: measured here: cell number, toxicity
# [4] = target: Voltage-gated potassium channel subunit beta-2 (Rattus norvegicus) (UniProt P62483); assay: KvBeta enzyme negative modulators, primary screen, biochemical, NADPH fluorescence (AID 622;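 active = fluorescence slope higher than the sample average by over 3 SD, cut at about -0.22 in these data, passing the limit was not always enough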;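 note: slope of raw intensity against log time taken from 70 to 1610 s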); conditions: recombinant KvBeta, 4-cyanobenzaldehyde reduction, at 10 µM, stronger effect = higher value
# Sequence of Voltage-gated potassium channel subunit beta-2 (Rattus norvegicus) (P62483 whole entry, looked up): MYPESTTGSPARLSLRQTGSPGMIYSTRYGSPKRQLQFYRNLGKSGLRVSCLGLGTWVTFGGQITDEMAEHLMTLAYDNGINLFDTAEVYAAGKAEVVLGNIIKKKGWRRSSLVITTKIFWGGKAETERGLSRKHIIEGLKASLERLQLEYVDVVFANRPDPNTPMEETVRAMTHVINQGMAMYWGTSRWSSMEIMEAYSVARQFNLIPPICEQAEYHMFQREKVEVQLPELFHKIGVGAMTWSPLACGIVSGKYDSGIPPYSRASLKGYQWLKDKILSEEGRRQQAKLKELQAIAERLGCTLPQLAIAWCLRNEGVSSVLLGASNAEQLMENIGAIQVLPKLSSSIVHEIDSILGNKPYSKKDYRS
# [5] = target: Voltage-gated potassium channel subunit beta-2 (Rattus norvegicus) (UniProt P62483); assay: KvBeta positive modulators, primary screen, biochemical, NADPH fluorescence (AID 623;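 active = NADPH fluorescence slope more negative than the mean of all samples by about 3 SD, 99.7% confidence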;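 note: fluorescence intensity change per second fitted from 20 to 320 s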); conditions: Recombinant KvBeta, NADPH fluorescence decrease slope, 10 min; at 10 µM; stronger effect = lower value
# [6] = target: Alpha-2C adrenergic receptor (Homo sapiens) (UniProt P18825); assay: modulators of alpha2C/GIRK thallium flux, primary screen, cell-based, HEK293 alpha2C/GIRK1/2 (AID 624;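 active = fluorescence slope after compound addition differing from the mean of all screened samples at 99.7% confidence, in either direction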;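 note: slope of fluorescence ratio to pre-addition baseline per second over 15 to 24 s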); conditions: thallium flux BTC fluorescence, at 10 µM, actives lie on both sides
# Sequence of Alpha-2C adrenergic receptor (Homo sapiens) (P18825 whole entry, looked up): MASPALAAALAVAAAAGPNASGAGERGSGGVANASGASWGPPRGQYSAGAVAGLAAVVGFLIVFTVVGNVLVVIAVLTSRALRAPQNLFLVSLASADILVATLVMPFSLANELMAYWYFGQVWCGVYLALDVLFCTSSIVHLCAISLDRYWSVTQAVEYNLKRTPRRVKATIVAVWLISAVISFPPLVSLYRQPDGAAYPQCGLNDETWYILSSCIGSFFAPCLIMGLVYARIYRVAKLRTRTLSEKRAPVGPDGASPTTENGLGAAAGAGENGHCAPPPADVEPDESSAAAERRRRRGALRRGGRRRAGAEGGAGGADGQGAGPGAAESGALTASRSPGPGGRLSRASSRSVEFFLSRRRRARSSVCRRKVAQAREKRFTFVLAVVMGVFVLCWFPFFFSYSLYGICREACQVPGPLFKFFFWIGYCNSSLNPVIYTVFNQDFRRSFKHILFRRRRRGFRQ
# [7] = inhibitors of Sendai virus-induced IRF3 signaling, primary screen, TLR/RLR signaling modifier project, cell-based, Sendai virus stimulus, luciferase, 10K MLSCN set (AID 602276); conditions: HEK293 RL24 IRF3 luciferase reporter, at 10 µM, stronger effect = higher value;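 note: firefly luciferase from ISG56 promoter only with Renilla not read in this screen; 0% = Sendai virus plus DMSO and 100% = medium plus DMSO without virus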
# [8] = inhibitors of poly I:C-induced TLR3 signaling, primary screen, cell-based, poly I:C stimulus, luciferase, 10K MLSCN set (AID 602277;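 active = inhibition of the reporter signal at or above 50%; inactive = inhibition below 50%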); conditions: HEK293-TLR3 RL24 IRF3 luciferase reporter, at 10 µM, stronger effect = higher value
Structure (SMILES),cell count [1],inhibition [1],inhibition of aggregation [2],nuclei count [2] [%],inhibition [3],nuclei count [3] [%],fluorescence slope [4],NADPH fluorescence slope [5],slope [6],inhibition [7],inhibition [8]
O=C(NCCC1=CCCCC1)C1CCN(C(=O)Nc2ccccc2)CC1,206,-6.2% (inactive),-13.3% (inactive),92.3,5.2% (inactive),84.8,-0.439 (inactive),-5.1e-05 (inactive),0.00392 (inactive),2.99% (inactive),21.5% (inactive)
Cc1cccc(-n2ncc3c(NCc4cccnc4)ncnc32)c1,670,-21.7% (inactive),9.2% (inactive),101,-18.5% (inactive),119,-0.555 (inactive),-3.3e-05 (inactive),0.00696 (inactive),-49.1% (inactive),-205% (inactive)
Cc1ccc(S(=O)(=O)Cc2ccc(C(=O)N3CCN(Cc4ccccc4)CC3)o2)cc1,760,-9.8% (inactive),-10.9% (inactive),101,-76.2% (inactive),118,-0.569 (inactive),-1.3e-05 (inactive),0.00635 (inactive),10.7% (inactive),37.2% (inactive)
CCOc1ccc(N(C(C)=O)C2C=CS(=O)(=O)C2)cc1 (centres undefined),610,-0.2% (inactive),-4.3% (inactive),104,-4% (inactive),139,-0.496 (inactive),-1.8e-05 (inactive),0.00613 (inactive),3.45% (inactive),19.5% (inactive)
O=C(Nc1nc(-c2ccc(S(=O)(=O)N3CCCC3)cc2)cs1)C1COc2ccccc2O1 (centres undefined),731,3.6% (inactive),-24.6% (inactive),91.5,24% (inactive),81.4,-0.413 (inactive),-2.5e-05 (inactive),0.00956 (active),7.86% (inactive),2.65% (inactive)
COC(=O)c1[nH]c(C)c(/C(O)=C2\C(=O)C(=O)N(CCN3CCOCC3)C2c2cccs2)c1C (centres undefined),450,-4.8% (inactive),2.2% (inactive),96.3,-53.2% (inactive),126,-0.254 (inactive),-2.8e-05 (inactive),0.00576 (inactive),15.2% (inactive),11.2% (inactive)
O=S(=O)(Nc1ccn(-c2ccccc2)n1)c1ccc(Br)cc1,395,-1.6% (inactive),20.2% (inactive),98,-35.6% (inactive),119,-0.413 (inactive),0.000106 (inactive),0.00791 (inactive),10.7% (inactive),17.4% (inactive)
CCN(CC)C(=O)C1CCCN(Cc2ccc(N(C)C)cc2)C1 (centres undefined),376,0% (inactive),-25.6% (inactive),99,-48.8% (inactive),124,-0.462 (inactive),7.7e-05 (inactive),0.00605 (inactive),17.9% (inactive),26.8% (inactive)
CCOc1ccccc1-n1c(SCC(=O)NC2CCCC2)nnc1-c1ccoc1C,588,-9.5% (inactive),35.7% (inactive),77.1,83.6% (inactive),62.7,-0.543 (inactive),1.9e-05 (inactive),0.00524 (inactive),1.09% (inactive),11.6% (inactive)
COc1cc(C(=O)OCC(=O)N(C)Cc2ccccc2)cc(OC)c1OC,405,5.1% (inactive),-1.2% (inactive),110,-264% (inactive),119,-0.535 (inactive),-0.00012 (inactive),0.00533 (inactive),15.1% (inactive),20.6% (inactive)
C=COCCNC(=O)Nc1ccc(Cl)c(Cl)c1,387,-7% (inactive),4.5% (inactive),101,-170% (inactive),119,-0.348 (inactive),-4.7e-05 (inactive),0.00498 (inactive),-35.4% (inactive),-41.6% (inactive)
O=C(CSc1nnnn1-c1ccc(Cl)cc1)NC(=O)Nc1ccc2c(c1)OCCO2,336,5.6% (inactive),19.6% (inactive),84.7,-86.5% (inactive),120,-0.429 (inactive),-3.6e-05 (inactive),0.00808 (inactive),-24.8% (inactive),-57% (inactive)
COc1ccc(C)cc1S(=O)(=O)Nc1cccnc1,283,0.4% (inactive),13.9% (inactive),78.8,-61.4% (inactive),90,-0.475 (inactive),-3.8e-05 (inactive),0.00515 (inactive),25.8% (inactive),25.5% (inactive)
COc1ccc(S(=O)(=O)N2CCC(C(=O)c3ccc4c(c3)OCCO4)CC2)cc1,298,-0.7% (inactive),14.2% (inactive),157,-51.9% (inactive),119,-0.461 (inactive),-8e-05 (inactive),0.00739 (inactive),-3.88% (inactive),12.1% (inactive)
O=C(Nn1c(C2CC2)nc2ccccc2c1=O)c1ccco1,579,-12.1% (inactive),9.9% (inactive),95.2,-38.3% (inactive),116,-0.48 (inactive),6.6e-05 (inactive),0.00689 (inactive),9.09% (inactive),23.5% (inactive)
Cc1onc(-c2ccccc2Cl)c1C(=O)NCCn1c(C)cc2ccccc21,677,9% (inactive),7.9% (inactive),79.4,-37.1% (inactive),124,-0.419 (inactive),-1.5e-05 (inactive),0.00456 (inactive),15.6% (inactive),36.3% (inactive)
COc1cc2c(cc1NC(=O)COC(=O)Cn1cnc3ccccc31)oc1ccccc12,403,7.7% (inactive),-10.9% (inactive),86.8,-2.1% (inactive),110,-0.533 (inactive),-2.6e-05 (inactive),0.00618 (inactive),20.9% (inactive),9.12% (inactive)
CCOC(=O)c1sc2nc(NC(=O)C3CCCCC3)sc2c1C,570,-0.8% (inactive),4.6% (inactive),92.9,19.5% (inactive),96,-0.533 (inactive),-2.5e-05 (inactive),0.00612 (inactive),-10.3% (inactive),-9.22% (inactive)
Cc1cc(C)n(-c2nc3nonc3nc2-n2nc(C)cc2C)n1,797,-15.2% (inactive),-2.2% (inactive),110,-20.5% (inactive),106,-0.416 (inactive),-2e-05 (inactive),0.00318 (inactive),11.8% (inactive),27.1% (inactive)
